# Assay outcomes from PubChem BioAssay.
# LDHA inh = qHTS assay for inhibitors of human lactate dehydrogenase; purified LDHA, NADH/diaphorase-resazurin fluorescence; active compounds read low; activity change, % (values are at about 110 or 230 µM); hit rate 0.15% among 480,000; AID 1347041, 2019; in the data active = activity change below about -30%;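 note: plate controls were DMSO wells for no effect and wells without enzyme for full effect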
#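 LDH5 2 nM; NADH 0.06 mM, pyruvate 0.2 mM; 200 mM Tris pH 7.4, EDTA, Tween-20; 5 min RT. Detection: diaphorase 0.133 mg/mL + resazurin 37 µM, fluorescence ex540/em590 at 0 and 20 min; normalized to enzyme-free and DMSO wells.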
# D1 agonist = Allosteric Agonists of the Human D1 Dopamine Receptor: qHTS; D(1A) dopamine receptor (Homo sapiens), P21728; activation, % at 2 µM; hit rate 1% among 360,000; HEK293 T-REx D1 cells, calcium flux, agonist mode; AID 504660, 2011; note: 0% is about no effect
#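 Inducible HEK293 T-REx D1 cells, force-coupled to calcium signalling, were plated at 4000 cells/well with tetracycline and held overnight at 30 C. After no-wash calcium dye loading, compound-evoked calcium rise over 180 s flagged agonists.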
# D1 antag = Antagonist of Human D 1 Dopamine Receptor: qHTS. D(1A) dopamine receptor (Homo sapiens), P21728. HEK293 TREx D1 cells, calcium flux, dopamine EC80; active compounds read low. activity change, negative = inhibition, % at 10 µM. hit rate 3.2% among 360,000. AID 504652, 2011; in the data active = activity change below about -30%; note: % is set by controls: 0 for no effect and ±100 for the full control effect
#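 Tetracycline-induced HEK293 T-REx cells with force-coupled D1 receptor were loaded with a no-wash calcium dye. Compound was added after a 10 s baseline and read kinetically for 180 s; EC80 dopamine was then added and calcium flux followed another 180 s.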
# TRHR PAM = qHTS for Small Molecule Agonists and Allosteric Enhancers of Human TRH Receptor: Primary Screen for Enhancers | hit rate 0.66% among 360,000 | TRHR cells, fluo-8 calcium fluorescence, EC20 TRH enhancement | Thyrotropin-releasing hormone receptor (Homo sapiens), P34981 | enhancement, % at 2 µM; in the data active = enhancement above about 30%; note: 0% is about no effect
# Target sequence (P34981 whole entry, looked up): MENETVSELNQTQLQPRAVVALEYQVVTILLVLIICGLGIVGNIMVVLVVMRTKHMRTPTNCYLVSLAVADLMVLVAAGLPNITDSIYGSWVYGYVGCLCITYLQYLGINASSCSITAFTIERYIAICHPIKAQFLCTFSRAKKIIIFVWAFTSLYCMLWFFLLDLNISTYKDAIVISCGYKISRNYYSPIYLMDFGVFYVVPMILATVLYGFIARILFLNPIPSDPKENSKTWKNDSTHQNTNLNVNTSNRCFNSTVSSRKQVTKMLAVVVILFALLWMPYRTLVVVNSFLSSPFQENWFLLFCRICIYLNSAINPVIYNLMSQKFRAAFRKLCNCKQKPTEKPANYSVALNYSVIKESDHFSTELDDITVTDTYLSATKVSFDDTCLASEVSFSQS
#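 TRHR-expressing cells loaded with fluo-8 calcium dye were read kinetically (ex 480/em 530) during compound addition, then stimulated with an EC20 of TRH (10 nM final). Enhancement of the Gq-mediated intracellular calcium response was scored.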
# D1 PAM = Potentiators of Human D1 Dopamine Receptor: qHTS; D(1A) dopamine receptor (Homo sapiens), P21728; HEK293 TREx D1 cells, calcium flux, dopamine EC20 potentiation; potentiation, % at 10 µM; AID 504651, 2011; hit rate 0.036% among 360,000; in the data active = potentiation above about 30%; note: 0% is about no effect
# TRHR agonist = qHTS for Small Molecule Agonists and Allosteric Enhancers of Human TRH Receptor: Primary Screen for Agonists; AID 493084, 2011; Thyrotropin-releasing hormone receptor (Homo sapiens), P34981; TRHR cells, calcium flux fluo-8, FDSS agonist mode; hit rate 0.18% among 360,000; activation, % at 2 µM; note: 0% is about no effect
#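 Steps: seed TRHR cells overnight; add fluo-8 no-wash Ca dye, RT 30 min–1.5 h; record 10 s baseline; pin-transfer compounds; monitor fluorescence 1 cycle/s for the agonist window. Calcium increases flag candidate agonists.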
# The depositor's hits bear a star; · = no result shown; ! = not active in a repeat. An excerpt weighted towards active compounds, which were near 3.6% of everything screened. Cut-off read from the data, not from the text of the source, unless noted: active = activation above about 30%; inactive = the rest.
SMILES,LDHA inh,D1 agonist,D1 antag,TRHR PAM,D1 PAM,TRHR agonist
C/C(=N\NC(=O)c1ccco1)c1ccc(NC(=O)C(F)(F)F)cc1,0,5,-18,39*,-4,0
COc1ccc(-c2nn(-c3ccccc3)cc2C(=O)NCCCn2ccnc2)cc1,-10,1,-38*,-5,-5,0
COc1ccc(S(=O)(=O)Nc2cccc(-c3ccc(N4CCOCC4)nn3)c2)cc1F,-5,-1,-37*,1,2,0
O=C(Nc1ccc(F)cc1)OCCOc1ccc(Br)cc1,-4,7,-55*,-5,2,-1
COc1cccc(CNc2ccc([N+](=O)[O-])cc2C)c1,8,1,-12,-10,-5,0
Cc1nc(Cl)c(Cl)[nH]1,3,·,·,·,·,·
COCc1nn2c(c1-c1ccccc1)NC(=O)CC2C(=O)Nc1ccc(OC)c(Cl)c1 (stereo unspecified),1,·,·,·,·,·
Cc1ccc(OCc2cc(C(=O)N(C)CC3CCOCC3)no2)cc1C,-3,56*,2,2,-8,0
CCN(CC)c1ccc2cc(-c3nc(-c4ccc(OC)cc4)cs3)c(=O)oc2c1,0,419*,-58*,-24,-1,174*
COc1ccc(-n2nnc3c(SCc4ccccc4)ncnc32)cc1,-7,16,-6,-2,3,1
Cc1cc(Nc2cc(Cl)cc(Cl)c2)nc(-c2ccccc2O)n1,6,·,·,·,·,·
CCCCCCC(=O)N1C/C=C\C(c2ccc(OC)cc2)N(Cc2ccc(F)cc2)C(=O)[C@H]1Cc1ccccc1 (stereo partly specified),4,13,-35*,-8,-2,2
Cc1cnc(NC(=O)CCc2ccc(S(N)(=O)=O)cc2)s1,6,·,·,·,·,·
O=C(Nc1nc(-c2ccncc2)cs1)c1cccc(S(=O)(=O)N2CCOCC2)c1,-6,·,·,·,·,·
CCCCNc1nc(-c2ccccc2)nc(-n2ccnc2)n1,-6,1,-38*,-3,-7,-2
O=c1c2cc(NC(=S)NC3CC3)ccc2nc2n1CCCCC2,-11,4,-38*,-5,-4,0
CCOc1ccc(N2C(=O)CN(C)C2=S)cc1,-2,1,1,-1,-2,0
COc1ccc(N(Cc2cccs2)C(=O)Cn2nnc(-c3ccccc3C)n2)cc1,10,·,·,·,·,·
CC(NC(=O)CCc1ccccc1)C1CC2CCC1C2 (stereo unspecified),2,·,·,·,·,·
Cc1ccc(SCc2c(C(=O)N/N=C/c3ccncc3)nnn2-c2nonc2N)cc1,-6,6,-42*,-1,-10,-1
CC(O)C(O)C(O)C(O)C1NCCS1 (stereo unspecified),-1,0,-66*,-1,1,0
CC(=O)Nc1cccc(NC(=O)c2nn(-c3ccc(F)c(F)c3)c3c2CCC3)c1,5,·,·,·,·,·
COc1ccc(Nc2nc(C#N)nc(NC3CCCC3)n2)cc1,1,0,-36*,-1,-1,-3
COc1cccc(OC)c1C(=O)Nc1cccc(-n2cnnn2)c1,1,2,-35*,0,0,0
COc1ccc(CCNC(=O)c2ccc(OCC(=O)N3CCOCC3)c(OC)c2)cc1OC,0,3,-42*,4,1,0
SMILES,LDHA inh,D1 agonist,D1 antag,TRHR PAM,D1 PAM,TRHR agonist
COc1cccc(CNC(=O)c2cccc(Oc3ccccc3)c2)c1,1,·,·,·,·,·
CCOc1cc(CNCCO)cc(Br)c1OCc1ccccc1Cl,0,68*,24,3,-3,3
CSCc1ccc(C(=O)O)cc1,-17,·,·,·,·,·
CCOC(=O)N1CCN(C(=O)CSCc2nc(-c3ccccc3C)oc2C)CC1,-4,9,-34*,8,-5,-1
COc1cc(NC(=O)C(C)n2nc(-c3ccccc3)c3c(c2=O)CCCC3)cc(OC)c1 (stereo unspecified),-32*,·,·,·,·,·
Cc1ccc(NC(=O)c2ccc3c(c2)C(=O)N(c2ccccc2C)C3=O)nc1,-3,16,-36*,0,·,0
O=C(COc1ccc2ccc(=O)oc2c1)N1CC[C@@]2(O)CCCC[C@H]2C1,-8,0,-49*,-3,-10,0
COc1cc(NC(=S)N2CCN(Cc3ccccc3)CC2)cc(OC)c1,1,3,8,18,0,0
Cn1c(C(=O)NC2CCCCC2)cc2sccc21,4,0,6,6,5,-2
O=C(COc1ccccc1C(=O)Nc1ccccc1)NC1CCCC1,0,·,·,·,·,·
N#CC1=C(N)C(C#N)(C#N)C(c2cccnc2)C2CCCC=C12 (stereo unspecified),·,4,-30*,0,-3,2
COc1ccc(S(=O)(=O)Nc2c(NC3CCCC3)c3ccccc3oc2=O)cc1,17,·,·,·,·,·
Cc1ccc(-c2nc3ccccc3c(=O)n2NC(=O)COc2ccccc2)cc1,-4,1,-5,2,-4,-1
Cc1ccc(-c2cnc(-c3ccccc3C(=O)NC(C)C)o2)cc1,0,·,·,·,·,·
NS(=O)(=O)c1ccc(CNC(=O)c2ccc3ccccc3n2)cc1,-9,6,-13,-1,·,0
Fc1cccc(Cl)c1-c1nnc2ccc3ccccc3n12,-3,8,-19,-2,-5,-1
O=[N+]([O-])c1ccc(CNCc2cc(Cl)ccc2O)cc1,10,5,4,-4,0,0
O=C(NCc1ccc(F)cc1)c1ccc(N2CCOCC2)c([N+](=O)[O-])c1,-4,-1,1,3,-5,0
CC1CCCc2sc3nc(SCC(=O)c4ccc(Cl)cc4)nc(N)c3c21 (stereo unspecified),11,·,·,·,·,·
Cc1ccc(Cl)cc1-n1ncc2c(N3CCN(Cc4ccccc4)CC3)ncnc21,3,-2,-45*,-5,-2,-1
Nc1nn(-c2ccccc2)c(N)c1N=Nc1ccc2c(c1)OCO2,0,0,-45*,1,-7,-1
O=Cc1ccc(Sc2ccc(Cl)cc2)cc1,5,·,·,·,·,·
